{"source": "paper PMC4552634", "about": "“A New Set of Chemical Starting Points with Plasmodium falciparum Transmission-Blocking Potential for Antimalarial Drug Discovery” (PLoS ONE, 2015)", "note": "In all, about 13,000 compounds went through this assay and about 3,200 (25%) showed an effect of 50% or more. The list shows a part of the results."}
{"system": "P. falciparum stage V gametocytes", "design": "BacTiter-Glo ATP luminescence viability of purified stage V gametocytes in 384-well plates, per cent inhibition versus DMSO", "conditions": "48 h, 5 µM; inhibitor", "units": {"% Inhibition": "%"}}
{"smiles": "O=C(Nc1ccc2c(c1)OCO2)c1cc(-c2cccnc2)nc2ccc(Cl)cc12", "note": "[TCMDC-125213]", "% Inhibition": -64.78}
{"smiles": "Cc1cccc2[nH]c(-c3ccc(-c4cccc(NC(=O)NCc5cccc(F)c5)c4)cc3)nc12", "note": "[TCMDC-133295]", "% Inhibition": 32.47}
{"smiles": "Cc1cc(C(=O)Nc2ccc3c(c2)CCN3C2CCN(Cc3ccc(O)cc3)C2)no1", "note": "(stereo not drawn) [TCMDC-135078]", "% Inhibition": -0.5259}
{"smiles": "CC(=O)NCCNc1nccc(N2CCc3ncnc(Nc4ccc(OCc5ccccn5)c(Cl)c4)c3C2)n1", "note": "[TCMDC-135447]", "% Inhibition": 3.253}
{"smiles": "OC(CNC1CCCCCC1)c1ccc(Cl)c(Cl)c1", "note": "(stereo not drawn) [TCMDC-141990]", "% Inhibition": -11.57}
{"smiles": "CCc1c[nH]c2c(N3CCCS3(=O)=O)cc(C(=O)N[C@@H](Cc3ccccc3)[C@H](O)CNC3CCCCC3)cc12", "note": "[TCMDC-135169]", "% Inhibition": 49.22}
{"smiles": "O=C(Nc1cccc(-c2csc(-c3ccccc3)n2)c1)c1cccs1", "note": "[TCMDC-123904]", "% Inhibition": 22.98}
{"smiles": "CCCCn1c(Sc2ccc(C#N)c([N+](=O)[O-])c2)nnc1-c1cccc(Cl)c1", "note": "[TCMDC-135579]", "% Inhibition": 86.95}
{"smiles": "CC(C)(C)c1ccc2nc(-c3ccc(/C=C/C(=O)NC4CCN(Cc5ccccc5)CC4)cc3)[nH]c2c1", "note": "[TCMDC-140456]", "% Inhibition": 48.62}
{"smiles": "CN(C)CCN(Cc1ccccc1-c1ccc(CNCCc2ccccc2)cc1)C(=O)NC1CCCCC1", "note": "[TCMDC-140626]", "% Inhibition": 107.8}
{"smiles": "O=C(NC(c1ccccc1)c1ccccc1)C(c1cc2ccccc2o1)N1CCN(C(c2ccccc2)c2ccccc2)CC1", "note": "(stereo not drawn) [TCMDC-141009]", "% Inhibition": -31.77}
{"smiles": "COc1ccccc1CCNc1nc(C)cc(N[C@@H](CC(C)C)C(=O)NCc2cccc(F)c2)n1", "note": "[TCMDC-134863]", "% Inhibition": 80.77}
{"smiles": "CC(=O)Nc1ccc(C(=O)NC2CCN(c3ccnc4cc(Cl)ccc34)C2)cc1", "note": "(stereo not drawn) [TCMDC-133650]", "% Inhibition": -2.707}
{"smiles": "O=S(=O)(NCCN1CCCC1)c1ccc(-c2cccc(CNCc3ccc(F)cc3)c2)cc1", "note": "[TCMDC-132407]", "% Inhibition": 38.56}
{"smiles": "CN1CCN(CCCN(Cc2cccc(-c3cccc(CNCCc4ccccc4)c3)c2)C(=O)Nc2ccccc2)CC1", "note": "[TCMDC-140594]", "% Inhibition": 106.2}
{"smiles": "CCC(C)CN1CCN(c2ccc(NC(=O)c3cccs3)cc2)CC1C", "note": "(stereo not drawn) [TCMDC-134997]", "% Inhibition": 0.3581}
{"smiles": "O=C(/C=C/c1ccc(Cl)c(Cl)c1)N1CCC(CN2CCC(c3c(-c4ccc(F)cc4)[nH]c4ccccc34)CC2)CC1", "note": "[TCMDC-140654]", "% Inhibition": 18.04}
{"smiles": "CC(C)NCc1ccc(-c2ccc(-c3nc4ccc(F)cc4[nH]3)cc2)cc1", "note": "[TCMDC-132740]", "% Inhibition": 14.26}
